Test results reported in PubChem BioAssay (NCATS).
Results filed as inconclusive are left out. Values without a mark were called inactive. Activity calls are given as the source filed them. Calls come from the whole dose curve.

Biological target: Nucleoprotein (Lymphocytic choriomeningitis virus (strain Armstrong)) (UniProt P09992)
Test: qHTS for Inhibitors of the Functional Ribonucleoprotein Complex (vRNP) of Lymphocytic Choriomeningitis Arenaviruses (LCMV): LCMV Primary Screen - GLuc reporter signal (AID 1347086); note: nearly all actives have a fitted effect of over 70% in size
Conditions: LCMV minigenome vRNP cell assay, Gaussia luciferase reporter; series mostly up to 57.5 µM; activity change, negative = inhibition: at the top concentration
% is set by controls: 0 for no effect and ±100 for the full control effect.

Chain of Nucleoprotein (Lymphocytic choriomeningitis virus (strain Armstrong)) (P09992 whole entry, looked up): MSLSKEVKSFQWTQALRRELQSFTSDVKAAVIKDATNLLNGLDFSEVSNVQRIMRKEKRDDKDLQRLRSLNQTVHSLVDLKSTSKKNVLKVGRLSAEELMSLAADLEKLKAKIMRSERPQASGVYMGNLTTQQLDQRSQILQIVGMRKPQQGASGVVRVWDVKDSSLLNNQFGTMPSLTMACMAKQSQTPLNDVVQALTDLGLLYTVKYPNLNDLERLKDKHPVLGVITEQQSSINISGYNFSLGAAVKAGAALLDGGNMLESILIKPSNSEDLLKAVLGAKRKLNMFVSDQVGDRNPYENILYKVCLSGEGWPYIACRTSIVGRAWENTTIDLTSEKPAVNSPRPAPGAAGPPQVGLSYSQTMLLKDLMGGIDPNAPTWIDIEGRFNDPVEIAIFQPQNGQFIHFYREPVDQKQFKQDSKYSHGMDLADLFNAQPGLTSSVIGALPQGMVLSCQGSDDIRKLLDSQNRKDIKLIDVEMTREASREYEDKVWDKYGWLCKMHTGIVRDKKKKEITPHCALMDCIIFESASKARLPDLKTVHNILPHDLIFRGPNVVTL

| Structure (SMILES) | activity change, negative = inhibition | Potency |
| --- | --- | --- |
| CC(C)(Cc1c[nH]c2ccccc12)NCC(O)COc1ccccc1C#N (stereo not drawn) | 11.1% |  |
| O=C1NCN(c2ccccc2)C12CCN(CCCC(c1ccc(F)cc1)c1ccc(F)cc1)CC2 | -1.39% |  |
| c1ccc(CN(CC2=NCCN2)c2ccccc2)cc1 | 16.8% |  |
| O=C(OCC(O)CO)c1ccccc1Nc1ccnc2cc(Cl)ccc12 (stereo not drawn) | -18.8% |  |
| CN1CCN(c2cc3c(nn2)Oc2ccccc2N3C)CC1 | -7.05% [at 24.7 µM] |  |
| CN(C)[C@@H](CCOc1cccc2ccccc12)c1ccccc1 |  | inactive |
| CCC(=O)Nc1ccc(O)cc1 | 11.9% |  |
| c1ccc2[nH]c(-c3cscn3)nc2c1 |  | inactive |
| C=CCOc1ccccc1OCC(O)CNC(C)C (stereo not drawn) | 1.82% |  |
| OCC(O)CS (stereo not drawn) | 32% |  |
| O=C(OCc1ccccc1)c1ccc(O)cc1 | 18.6% |  |
| CC(C)=CCOc1ccc(/C=C/C(=O)c2ccc(OCC=C(C)C)cc2OCC(=O)O)cc1 | 3.49% |  |
| CCC(=O)c1ccc(O)cc1 | 18.5% |  |
| CC(C)OC(=O)C(C(=O)OC(C)C)=C1SC=CS1 |  | inactive |
| CC[N+]1(CC)CCC(=C(c2ccccc2)c2ccccc2)C1C (stereo not drawn) | -8.93% |  |
| CNC1CCCN(c2c(F)cc3c(=O)c(C(=O)O)cn(C4CC4)c3c2OC)C1 (stereo not drawn) |  | inactive |
| CN1[C@@H]2CC[C@H]1CC(OC(=O)c1c[nH]c3ccccc13)C2 (stereo partly drawn) | 23.4% |  |
| C=C1C(=C/C=C2\CCC[C@]3(C)[C@@H]([C@H](C)/C=C/[C@@H](O)C4CC4)CC[C@@H]23)C[C@@H](O)C[C@@H]1O | -16% |  |
